Unmarked numbers belong to inactive results. How the calls were made is not given here.
These molecules were tested against Pantothenate synthetase (Mycobacterium tuberculosis (strain ATCC 25618 / H37Rv)) (UniProt P9WIL5) (assay: Coupled enzyme confirmation of inhibitors against recombinant Mtb PanC (AID 375;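 further: 0% = full reaction with vehicle and 100% = no enzyme background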)). Conditions: coupled enzyme assay; at 10 µM, hits give high values.
Chain of Pantothenate synthetase (Mycobacterium tuberculosis (strain ATCC 25618 / H37Rv)) (P9WIL5 whole entry, looked up): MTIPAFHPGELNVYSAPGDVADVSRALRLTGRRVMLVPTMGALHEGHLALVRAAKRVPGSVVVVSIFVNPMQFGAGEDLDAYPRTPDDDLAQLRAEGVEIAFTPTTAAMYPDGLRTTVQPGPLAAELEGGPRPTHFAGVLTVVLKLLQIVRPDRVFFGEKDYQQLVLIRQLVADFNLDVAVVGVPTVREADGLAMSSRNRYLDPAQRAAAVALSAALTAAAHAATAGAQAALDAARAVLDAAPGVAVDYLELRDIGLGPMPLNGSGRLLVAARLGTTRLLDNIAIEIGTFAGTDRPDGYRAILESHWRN
Molecule `O=C1CC(c2ccccc2)NC(=O)N1` (stereo not given) has an inhibition of 0%.
Molecule `CCc1ccc(CNCc2cccnc2)cc1` has an inhibition of 0%.
Molecule `O=C(Nc1nc2c(s1)CCCC2)C1COc2ccccc2O1` (stereo not given) has an inhibition of 0%.
In the case of `O=C(CSCc1cccc(F)c1)N1CCN(c2ccccc2)CC1`, the inhibition is reported as 4%.
For `CN(c1ccccc1)S(=O)(=O)c1ccc(C(=O)OCC(=O)N2CCOCC2)cc1`, the inhibition was 7%.
`CCn1nnc(NC(=O)c2cc3ccccc3o2)n1` gave an inhibition of 0%.
`NC(=O)CCS(=O)(=O)CCN1CCCCC1` gave an inhibition of 0%.
`CCOCCCNS(=O)(=O)c1ccc2c(c1)oc(=O)n2CC(=O)OCC` was tested, and the inhibition was 8%.
For `COCCn1c(CN2CCN(c3ccccc3F)CC2)nc2c1c(=O)n(C)c(=O)n2C`, the inhibition was 6%.
For `COCCNC(=O)CN1CCC(NC(=O)Nc2ccc(C(F)(F)F)cc2)CC1`, the inhibition was 4%.
For `Cc1ccc2c(c1)-c1c(cnn1CC(=O)NC(C)CCc1ccco1)CO2` (stereo not given), the inhibition was 0%.
With `COCC(=O)n1nc(NCc2ccc(OC)cc2)nc1NCc1ccc(OC)cc1` the inhibition was 0%.
`Cc1nnc(SCc2cc(=O)[nH]c(N3CCCCC3)n2)s1` was tested, and the inhibition was 1%.
Work on `CCCc1cn(S(=O)(=O)c2ccc(OC)cc2OC)nc1N` yielded an inhibition of 0%.
With `CCCCCCn1c(SCC(=O)OC)nc2c1c(=O)[nH]c(=O)n2C` the inhibition was 0%.
With `CC(=O)c1c(C)[nH]c(C(=O)NCc2cccs2)c1C` the inhibition was 0%.
Molecule `COc1ccc(S(=O)(=O)N2CCCC(C(=O)N3CCCCCC3)C2)cc1` (stereo not given) has an inhibition of 6%.
In the case of `CC12CN3CCN(CC(C3)C1(O)CN1CCCCC1)C2` (stereo not given), the inhibition is reported as 0%.
`CCn1c(=O)c(=O)[nH]c2cc(C(=O)N3CCN(c4ccccc4F)CC3)ccc21` gave an inhibition of 4%.
In the case of `COc1ccc(C2=Nn3c(nnc3-c3ccccc3)SC2)cc1OC`, the inhibition is reported as 0%.
For `COC(=O)c1cc(Br)c(=O)n(-c2ccc(OC)cc2)c1`, the inhibition was 0%.
`CCCCCCn1c(CN2CCN(Cc3ccccc3)CC2)nc2c1c(=O)n(C)c(=O)n2C` gave an inhibition of 10%.
Molecule `O=C1N2c3ccccc3CCc3cccc(c32)C1(O)C(F)(F)F` (stereo not given) has an inhibition of 0%.
Work on `CCOC(=O)C1C2C=CC3(CN(c4cccc(Cl)c4)C(=O)C13)O2` (stereo not given) yielded an inhibition of 0%.
`CCOc1ccc(OCc2ccc(C(=O)Nc3cccc(C)n3)o2)cc1` gave an inhibition of 7%.
`CCN1C(=O)c2cccc3c(NC(=O)c4ccc(S(=O)(=O)N(C)C)cc4)ccc1c23` gave an inhibition of 1%.
Molecule `COc1ccccc1N1C(=O)c2ccccc2NC1c1ccncc1` (stereo not given) has an inhibition of 3%.
`N#Cc1c(NCc2ccccc2)ccnc1NCc1cccnc1` was tested, and the inhibition was 0%.
`COc1cc(C)nc(N2CCCC(C(=O)Nc3cccc(Cl)c3Cl)C2)n1` (stereo not given) gave an inhibition of 0%.
`CC(C)C(=O)Nc1ccc(C(=O)NCc2cccnc2)cc1` gave an inhibition of 0%.
Molecule `CCOC(=O)C1=C(O)CCn2c1nc1ccccc12` has an inhibition of 2%.
`CCCCCCn1c(SCCCC)nc2c1c(=O)[nH]c(=O)n2C` gave an inhibition of 4%.
`O=C(O)c1cc(-c2ccccc2)nc2ccccc12` was tested, and the inhibition was 3%.
In the case of `CCCCN1C(=O)C2C(C(=O)Nc3cccc(OC)c3)C3C=CC2(O3)C1C(=O)NC1CCCCC1C` (stereo not given), the inhibition is reported as 0%.
`COc1ccc(CC(=O)Nc2ccc(OC)c(NC(=O)c3ccco3)c2)cc1` was tested, and the inhibition was 7%.
`CCc1nnc(NC(=O)CSc2nnc(-c3ccccc3OC)n2-c2ccccc2)s1` showed an inhibition of 4%.
For `CCN(C(=O)CCc1nc(-c2ccccc2F)no1)c1cc(OC)ccc1OC`, the inhibition was 0%.
`CCCC1CCC(C(=O)Nn2cnc3ccccc3c2=O)CC1` (stereo not given) gave an inhibition of 1%.
Molecule `CCOC(=O)CSC1=C(C#N)C(=O)NC2(CCCCC2)S1` has an inhibition of 3%.
In the case of `COc1ccc(CC(=O)NCc2cccs2)cc1`, the inhibition is reported as 3%.

From PubChem BioAssay
